Our source for the Potency values is PubChem BioAssay (Tox21).

Values without a mark were called inactive. Records with an inconclusive call do not appear. Calls of active or inactive are those of the source. Unless noted, calls follow the shape of the full dose curve.

The nature of assay [1]: Nuclear factor erythroid 2-related factor 2/antioxidant responsive element (Nrf2/ARE) small molecule agonists: qHTS cell viability counter screen in human keratinocytes (AID 1919968; active = well fitted curve in the direction sought with a large enough effect in the repeat runs; an effect the other way counts as inactive or inconclusive; also: nearly all actives have a fitted effect of over 55% in size; also: potency is read from the fitted curve at half-maximal effect). Summed up: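 CellTiter-Fluor fluorescence, read 1 h after reagent, gave viability in the same wells as the ARE-luciferase assay. KeratinoSens cells (1,500/well) had 23 h compound exposure at 37 C/5% CO2 following 5 h plating.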
In general terms: Quantitative high-throughput screening tests each substance at several concentrations.

A short description of assay [2]: Nuclear factor erythroid 2-related factor 2/antioxidant responsive element (Nrf2/ARE) small molecule agonists: luciferase reporter gene qHTS assay in human keratinocytes (AID 1919969; also: nearly all actives have a fitted effect of over 35% in size; also: potency is read from the fitted curve at half-maximal effect). (In a reporter assay the amount or activity of a reporter protein is the signal.)
Assay [3] deals with KiSS-1 receptor (Homo sapiens) (UniProt Q969F8). The assay is described as follows: Human kisspeptin (KISS1R) small molecule agonists, calcium flux assay in KISS1R-HEK293 cells (AID 1920064; active = well fitted curve in the direction sought with a large enough effect in the repeat runs; an effect the other way counts as inactive or inconclusive). The essentials: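 Agonist mode: intracellular calcium rise tracked at 1 s intervals over 3 min (480/540 nm) immediately after compound addition to dye-loaded KISS1R-HEK293 stable cells. Each compound tested at 15 concentrations in triplicate.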
Chain of KiSS-1 receptor (Homo sapiens) (Q969F8 whole entry, looked up): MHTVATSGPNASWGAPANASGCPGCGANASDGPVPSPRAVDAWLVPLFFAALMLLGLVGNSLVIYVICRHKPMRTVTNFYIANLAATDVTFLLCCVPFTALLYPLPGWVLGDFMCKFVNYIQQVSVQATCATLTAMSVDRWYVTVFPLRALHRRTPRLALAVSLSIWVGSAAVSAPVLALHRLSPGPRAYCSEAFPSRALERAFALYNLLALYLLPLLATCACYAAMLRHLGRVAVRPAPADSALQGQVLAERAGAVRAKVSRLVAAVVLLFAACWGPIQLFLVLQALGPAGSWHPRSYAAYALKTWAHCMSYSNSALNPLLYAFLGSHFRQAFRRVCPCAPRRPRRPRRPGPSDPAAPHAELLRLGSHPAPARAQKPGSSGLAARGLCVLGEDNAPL
(Calcium assays in cells follow changes in intracellular calcium, usually with a dye or a luminescent sensor.)

Assay [4] in a line: G protein-coupled receptor (GPCR) small molecule agonists, calcium flux assay: HEK293 wild type cell line counter screen (AID 1920065). Summed up:
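Calcium flux counter screen: compound added in agonist mode at 15 concentrations in triplicate to dye-loaded parental HEK293 cells. Fluorescence (480/540) read kinetically for 3 min; ATP served as positive control.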

The nature of assay [5]: p53 small molecule agonists, cell-based qHTS assay with human liver microsomes (AID 1963577). The essentials:
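Compounds act here after metabolic activation: human liver microsomes and NADPH, both at 0.5 mg/mL final, were co-added to p53RE-bla cells. Incubation ran 16 h at 37 C, followed by LiveBLAzer detection.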

Assay [6] can be described thus: p53 small molecule agonists, cell-based qHTS assay with rat liver microsomes (AID 1963578). The essentials: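 Read-out is beta-lactamase reporter fluorescence (LiveBLAzer, 2 h, room temperature, dark) in p53RE-bla cells treated 16 h at 37 C with compound, rat liver microsomes and NADPH, both 0.5 mg/mL final.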
Assay [7] in a line: p53 small molecule agonists, cell-based qHTS assay with human liver microsomes: qHTS cell viability counter screen (AID 1963579). Also: nearly all actives have a fitted effect of over 45% in size. Also: potency is read from the fitted curve at half-maximal effect. Summed up:
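Cells carrying the p53 response-element beta-lactamase reporter are treated for 16 h at 37 C with test compounds in the presence of human liver microsomes and NADPH (both 0.5 mg/mL final); ATP-based CellTiter-Glo luminescence then reports viability.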

Assay [8] can be described thus: p53 small molecule agonists, cell-based qHTS assay with rat liver microsomes: qHTS cell viability counter screen (AID 1963580). Also: nearly all actives have a fitted effect of over 45% in size. Also: potency is read from the fitted curve at half-maximal effect. The essentials: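 Rat liver microsome (0.5 mg/mL final) and NADPH (0.5 mg/mL final) co-incubation with compounds for 16 h at 37 C on HCT-116 p53RE-bla cells; cytotoxicity taken from intracellular ATP luminescence.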
For assay [9], the target named is 5-hydroxytryptamine receptor 2A (Homo sapiens) (UniProt P28223). The assay is described as follows: 5-hydroxytryptamine receptor 2A (HTR2A) small molecule agonists, cell-based qHTS assay (AID 1963587). Also: nearly all actives have a fitted effect of over 30% in size. Also: potency is read from the fitted curve at half-maximal effect. The essentials: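 Kinetic calcium-flux fluorescence (2 min, 1 sec intervals) after compound addition in agonist mode. HTR2A-CHO cells were cultured 18 h, then dye-loaded 1 h at 37 C.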
Chain of 5-hydroxytryptamine receptor 2A (Homo sapiens) (P28223 whole entry, looked up): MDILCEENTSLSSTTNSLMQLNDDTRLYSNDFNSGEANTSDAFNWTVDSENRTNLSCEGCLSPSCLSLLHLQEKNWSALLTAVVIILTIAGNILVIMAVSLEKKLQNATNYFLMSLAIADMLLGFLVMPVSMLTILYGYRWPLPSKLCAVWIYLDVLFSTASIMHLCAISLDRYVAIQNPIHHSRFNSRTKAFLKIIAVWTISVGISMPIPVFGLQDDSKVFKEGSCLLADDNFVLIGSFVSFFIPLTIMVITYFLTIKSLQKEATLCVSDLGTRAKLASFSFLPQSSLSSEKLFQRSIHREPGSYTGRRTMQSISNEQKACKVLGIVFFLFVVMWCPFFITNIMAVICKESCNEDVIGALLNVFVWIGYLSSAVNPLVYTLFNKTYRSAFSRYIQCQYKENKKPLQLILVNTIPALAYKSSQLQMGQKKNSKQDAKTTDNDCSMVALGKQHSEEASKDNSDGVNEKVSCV

Assay [10] concerns the target Muscarinic acetylcholine receptor M1 (Homo sapiens) (UniProt P11229). Nature of the assay: Cholinergic receptor muscarinic 1 (CHRM1) small molecule antagonists, cell-based qHTS assay (AID 1963588). Also: nearly all actives have a fitted effect of over 40% in size. Also: potency is read from the fitted curve at half-maximal effect. Summed up:
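Compounds were tested at 15 concentrations in three independent runs. Dye-loaded CHRM1-CHO cells were exposed 5 min at room temperature before stimulation by acetylcholine added at 50nM. Intracellular calcium was read kinetically on FDSS for 3 min.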

Assay [11] concerns the target Beta-2 adrenergic receptor (Homo sapiens) (UniProt P07550). Nature of the assay: Adrenergic beta2 receptor (ADRB2) small molecule antagonists, cell-based qHTS assay (AID 1963592). Also: nearly all actives have a fitted effect of over 50% in size. Also: potency is read from the fitted curve at half-maximal effect. Summed up: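 Assay format: CHO-ADRB2 cells, 18-20hr seeding at 37C/5% CO2, then compound plus 1nM isoproterenol agonist mix for 0.5hr RT. Homogeneous time-resolved fluorescence cAMP detection after 1hr, expressed as 665/615 nm ratio.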

Assay [12] shares this target. The assay is described as follows: Adrenergic beta2 receptor (ADRB2) small molecule agonists, cell-based qHTS assay (AID 1963593).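 Also: CHO cells stably overexpressing human ADRB2.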 Summed up:
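CHO cells stably over-expressing ADRB2 were plated overnight at 37C, then dosed with compounds plus a stimulation mix containing 100uM IBMX and 25uM Ro-20-1724 for 0.5hr at room temperature. cAMP was measured by HTRF competition, 1hr.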

In assay [13] the target is D(2) dopamine receptor (Homo sapiens) (UniProt P14416). The assay is described as follows: Dopamine D2 receptor (DRD2) small molecule agonists, cell-based qHTS assay (AID 1963594). Also: nearly all actives have a fitted effect of over 35% in size. Summed up:
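cAMP accumulation in DRD2-HEK293 cells measured by HTRF after 1 h detection; compounds added 10 min before NKH477 (200nM […]) forskolin-analogue stimulation, 30 min at room temperature, with Ro20-1724 present at 0.1 mM final.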

A short description of assay [14]: p53 small molecule agonists, cell-based qHTS assay: qHTS cell viability counter screen (AID 1963581). Also: nearly all actives have a fitted effect of over 45% in size. The essentials: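 Counter screen read by CellTiter-Glo luminescence (ATP content, 30 min at room temperature), run in the same wells as the beta-lactamase reporter read. HCT-116 p53RE-bla cells saw compounds for 16 h at 37 C.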
For assay [15], the target named is 5-hydroxytryptamine receptor 2A (Homo sapiens) (UniProt P28223). Nature of the assay: 5-hydroxytryptamine receptor 2A (HTR2A) small molecule antagonists, cell-based qHTS assay (AID 1963586). Also: nearly all actives have a fitted effect of over 45% in size. The essentials: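 CHO cells stably expressing human HTR2A were plated for 18 h at 37 C, then loaded with calcium dye for 1 h. Compounds were preincubated 5 min at room temperature before DOI (4 nM solution) was added. Kinetic fluorescence was read for 3 min.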

The target of assay [16] is Muscarinic acetylcholine receptor M1 (Homo sapiens) (UniProt P11229). Nature of the assay: Cholinergic receptor muscarinic 1 (CHRM1) small molecule agonists, cell-based qHTS assay (AID 1963589). Also: nearly all actives have a fitted effect of over 35% in size. The essentials:
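Agonist-mode calcium-flux screen: compounds at 15 concentrations, three independent runs, were pin-transferred onto dye-loaded human CHRM1-CHO cells. Fluorescence was then recorded kinetically every second over minutes.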

Assay [17] can be described thus: cAMP Responsive Elements (CRE) small molecule agonists, cell-based qHTS assay (AID 1963590). Summed up:
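Agonist mode: compound added to CRE-bla HEK 293T cells (2,000/well, 18 h after plating) for 3 h at 37 C/5% CO2. Reporter activity detected via FRET beta-lactamase substrate, 2 h room-temperature loading.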

Assay [18] in a line: cAMP Responsive Elements (CRE) small molecule antagonists, cell-based qHTS assay (AID 1963591; active = well fitted inhibition curve with a large enough effect in the signal ratio in the repeat runs, not every such curve was filed as active; the % refers to the signal ratio). The essentials:
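Antagonist mode: compounds are added alongside the adenylyl cyclase activator NKH477 (0.25 uM final) to CRE-bla HEK293T cells for 3 h. LiveBLAzer FRET substrate, 2 h at room temperature, reports bla expression.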

A short description of assay [19]: p53 small molecule agonists, cell-based qHTS assay (AID 1963582; active = well fitted activation curve with a large enough effect in the signal ratio in the repeat runs, not every such curve was filed as active; the % refers to the signal ratio). Summed up: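 Read-out is beta-lactamase FRET fluorescence after 2 h at room temperature with LiveBLAzer B/G substrate. p53 response element-bla cells were treated 16 h at 37 C with compounds in DMSO, added 5 h after seeding.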
Assay [20] has as its target D(2) dopamine receptor (Homo sapiens) (UniProt P14416). Nature of the assay: Dopamine D2 receptor (DRD2) small molecule antagonists, cell-based qHTS assay (AID 1963595; active = well fitted inhibition curve with a large enough effect in the signal ratio in the repeat runs, with a control signal flat; the % refers to the signal ratio; also: potency is read from the fitted curve at half-maximal effect). The essentials:
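HEK293 cells stably expressing DRD2, preincubated with 0.1 mM Ro20-1724 and compounds 10 min, were stimulated with 200 nM NKH477 plus 12 nM quinpirole for 30 min at room temperature; cAMP measured by HTRF (665/620 nm).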

Chain of Muscarinic acetylcholine receptor M1 (Homo sapiens) (P11229 whole entry, looked up): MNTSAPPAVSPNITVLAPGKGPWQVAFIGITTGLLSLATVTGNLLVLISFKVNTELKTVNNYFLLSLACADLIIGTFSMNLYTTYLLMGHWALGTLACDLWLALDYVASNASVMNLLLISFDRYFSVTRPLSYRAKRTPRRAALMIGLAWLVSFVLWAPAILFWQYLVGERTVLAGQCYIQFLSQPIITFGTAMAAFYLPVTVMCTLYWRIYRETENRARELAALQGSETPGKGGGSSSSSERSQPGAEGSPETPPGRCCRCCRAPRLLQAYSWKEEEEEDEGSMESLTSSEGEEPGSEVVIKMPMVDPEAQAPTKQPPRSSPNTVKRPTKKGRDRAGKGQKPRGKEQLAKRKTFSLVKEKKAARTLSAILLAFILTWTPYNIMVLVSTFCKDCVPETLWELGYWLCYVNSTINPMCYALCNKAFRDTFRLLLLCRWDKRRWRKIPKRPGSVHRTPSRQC
Chain of Beta-2 adrenergic receptor (Homo sapiens) (P07550 whole entry, looked up): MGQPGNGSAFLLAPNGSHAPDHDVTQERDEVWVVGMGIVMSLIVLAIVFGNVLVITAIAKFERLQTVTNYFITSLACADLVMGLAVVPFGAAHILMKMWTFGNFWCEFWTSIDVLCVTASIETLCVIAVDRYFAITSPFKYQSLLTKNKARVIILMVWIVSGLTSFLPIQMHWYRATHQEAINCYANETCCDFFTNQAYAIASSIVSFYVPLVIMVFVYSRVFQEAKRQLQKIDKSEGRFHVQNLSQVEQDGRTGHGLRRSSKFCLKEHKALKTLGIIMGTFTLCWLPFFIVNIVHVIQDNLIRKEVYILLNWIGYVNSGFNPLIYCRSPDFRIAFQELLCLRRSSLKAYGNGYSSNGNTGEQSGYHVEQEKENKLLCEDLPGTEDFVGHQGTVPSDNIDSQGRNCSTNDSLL
Chain of D(2) dopamine receptor (Homo sapiens) (P14416 whole entry, looked up): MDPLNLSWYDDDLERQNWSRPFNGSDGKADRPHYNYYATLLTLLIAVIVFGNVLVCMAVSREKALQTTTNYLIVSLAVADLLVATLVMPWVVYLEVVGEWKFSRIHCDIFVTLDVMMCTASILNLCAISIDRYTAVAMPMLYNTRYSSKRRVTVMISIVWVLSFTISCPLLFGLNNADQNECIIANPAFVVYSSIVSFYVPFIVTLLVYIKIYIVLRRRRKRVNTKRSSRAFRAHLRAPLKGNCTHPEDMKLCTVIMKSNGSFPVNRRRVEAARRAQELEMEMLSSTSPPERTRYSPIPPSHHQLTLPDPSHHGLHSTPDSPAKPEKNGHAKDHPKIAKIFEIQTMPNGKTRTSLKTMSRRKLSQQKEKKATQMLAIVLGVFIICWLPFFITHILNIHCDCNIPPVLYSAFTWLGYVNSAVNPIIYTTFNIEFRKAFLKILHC

Take `CCCCCCOC(=O)NC(=N)c1ccc(NCc2nc3cc(C(=O)N(CCC(=O)OCC)c4ccccn4)ccc3n2C)cc1`: the Potency result in assay [1], in assay [2], in assay [3], in [4], in [5] and in assay [6] was “inactive” each time. Besides, the Potency result in [7], in assay [8], in assay [9], in [10], in assay [11] and in assay [12] was “inactive” throughout. In addition, the Potency entry in assay [13] is “inactive”.
With `CCCc1ncc(C[n+]2ccccc2C)c(N)n1`, the Potency result in [1], in assay [2], in assay [3], in assay [4], in assay [6] and in [8] was “inactive” each time. Further, the Potency entry in assay [14], in [15], in assay [10], in assay [16], in [17] and in assay [18] was “inactive” each time. Besides, the Potency result in [11] and in [13] was “inactive” throughout.
For the molecule `CCCCCCCCCCCCOCCOCCOCCOCCOCCOCCOCCOCCOCCO`, the values for the Potency in assay [1] and in assay [10] were 29.8 µM (active) and 9.18 µM (active), respectively. For the same molecule, the Potency entry in assay [2], in [3], in assay [4], in assay [5], in assay [6] and in assay [14] was “inactive” in each case. The Potency result in [19], in assay [9], in [16], in [11], in assay [12] and in [20] was “inactive” each time.
With `C[C@]12CCC(=O)C=C1[C@@H]1C[C@@H]1[C@H]1[C@@H]3[C@@H]4C[C@@H]4[C@@]4(CCC(=O)O4)[C@@]3(C)CC[C@@H]12`, the Potency result in assay [1], in [2], in [3], in assay [4], in assay [6] and in assay [7] was “inactive” throughout. Besides, the Potency result in assay [8], in [14], in assay [19], in [15], in assay [9] and in assay [16] was “inactive” in each case. The Potency entry in [12], in assay [13] and in assay [20] was “inactive” in each case. Further, in assay [10], the Potency is 18.3 µM (active).
Turning to `COC(=O)CSc1cc(N=c2sc(=O)n3n2CCCC3)c(F)cc1Cl`, the Potency entry in assay [1], in assay [2], in assay [3], in assay [4], in assay [6] and in assay [7] was “inactive” throughout. In addition, the Potency entry in [8], in assay [9], in [10], in assay [16], in [11] and in [20] was “inactive” in each case.
`CC(C)(C)c1ccc(OC2CCCCC2O)cc1` (stereo not drawn): the Potency entry in assay [1], in assay [3], in assay [4], in [5], in assay [6] and in assay [7] was “inactive” throughout. Besides, the Potency entry in assay [14], in assay [10], in assay [18], in assay [13] and in assay [20] was “inactive” each time. Further, the figures for the Potency in assay [2], in assay [8] and in assay [9] were 38.6 µM (active), 1.62 µM (active) and 43.6 µM (active), respectively.
As for `CCCc1ccc(OC)cc1`, the Potency result in [1], in [2], in [3], in assay [4], in assay [7] and in assay [8] was “inactive” throughout. The Potency entry in assay [14], in [15], in [9], in assay [10], in [16] and in assay [17] was “inactive” each time. For the same molecule, the Potency result in assay [18], in assay [11], in [12] and in assay [13] was “inactive” throughout.
With `CC(Cc1cccc(C(F)(F)F)c1)NCCOC(=O)c1ccccc1` (stereo not drawn), the Potency entry in assay [1], in assay [2], in assay [3], in assay [4], in [5] and in [6] was “inactive” in each case. Besides, the Potency result in assay [7], in assay [8], in [19], in assay [16], in assay [17] and in assay [13] was “inactive” each time. For the same molecule, in assay [20], the Potency result is “inactive”. Further, in assay [11], the Potency is 29.8 µM (active).
For `O=C1C=CC(=O)N1c1ccccc1`, the Potency is 27.3 µM (active) in assay [1]; 15.4 µM (active) in [2]; 20.4 µM (active) in assay [7]; 24.5 µM (active) in assay [9]; 13.7 µM (active) in [20]. The Potency entry in [3], in assay [4], in assay [6], in assay [15] and in assay [10] was “inactive” in each case.
